The nature of experiment [1]: Confirmatory qHTS for small molecule stabilizers of the endoplasmic reticulum resident proteome: Secreted ER Calcium Modulated Protein (SERCaMP) assay (AID 1508628). Further: potency means the concentration at half of the fitted maximal effect; nearly all actives have a fitted effect of over 40% in size. In short, it runs like this: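 Reporter secretion upon ER calcium depletion (100 nM thapsigargin, 4 h, 37C) is measured as medium luminescence with coelenterazine, after 16 h compound pretreatment of SH-SY5Y-GLuc-SERCaMP cells; primary at three concentrations up to 38.3 uM, follow-up at 11 (up to 76.6 uM).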
For orientation: qHTS replaces the single test concentration by a dilution series.

Experiment [2] is described as follows: Cell Viability qHTS for small molecule stabilizers of the endoplasmic reticulum resident proteome (AID 1508629).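 Further: human SH-SY5Y neuroblastoma cells carrying the GLuc-SERCaMP reporter; compound exposure about 46 h in total before the viability read; on the % scale 0 is the no-effect control and ±100 the full control effect.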 The conditions noted are these: cell viability counter-screen, 100 nM thapsigargin for final 4 h.
Experiment [3] deals with Lysosomal acid glucosylceramidase (Homo sapiens) (UniProt P04062). Description: Glucocerebrosidase-p2 (AID 348; in the data active means potency below about 10 µM; further: potency means the concentration at half of the fitted maximal effect). The conditions noted are these: purified GBA, blue fluorogenic substrate, 40 min. In a few lines: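 Normal human glucocerebrosidase (0.2 nM) with blue fluorogenic substrate (80 uM final) in citrate/phosphate pH 5.9 with 10mM sodium taurocholate, 0.01% tween-20; 40 min RT, NaOH/glycine stop; fluorescence Ex 365/Em 440; AC50 from a titration from 0.6 nM upwards.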
Sequence of Lysosomal acid glucosylceramidase (Homo sapiens) (P04062 whole entry, looked up): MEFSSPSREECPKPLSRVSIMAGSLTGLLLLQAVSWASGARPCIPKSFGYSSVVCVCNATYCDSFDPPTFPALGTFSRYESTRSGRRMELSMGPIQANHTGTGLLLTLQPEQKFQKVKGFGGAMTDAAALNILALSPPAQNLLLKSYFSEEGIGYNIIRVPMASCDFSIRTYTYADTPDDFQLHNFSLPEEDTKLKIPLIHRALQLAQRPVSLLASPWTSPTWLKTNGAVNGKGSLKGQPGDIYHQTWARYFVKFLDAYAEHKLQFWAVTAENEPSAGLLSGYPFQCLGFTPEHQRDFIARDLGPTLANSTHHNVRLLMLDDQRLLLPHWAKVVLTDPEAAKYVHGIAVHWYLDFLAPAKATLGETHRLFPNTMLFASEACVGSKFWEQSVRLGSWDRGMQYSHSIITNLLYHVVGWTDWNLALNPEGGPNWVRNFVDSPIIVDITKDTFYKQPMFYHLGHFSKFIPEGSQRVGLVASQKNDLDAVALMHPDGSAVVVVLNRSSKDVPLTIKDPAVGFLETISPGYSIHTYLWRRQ

Experiment [4] deals with Cytochrome P450 1A2 (Homo sapiens) (UniProt P05177). Briefly: p450-cyp1a2 (AID 410; calls by dose curve; further: potency means the concentration at half of the fitted maximal effect). In short, it runs like this: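 O-Demethylation of luciferin 6' methyl ether by human CYP1A2 is monitored as luciferase luminescence. Substrate sits at Km (100uM); enzyme is 20nM. Values are scaled to 57 uM furafylline as maximal inhibition.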
Sequence of Cytochrome P450 1A2 (Homo sapiens) (P05177 whole entry, looked up): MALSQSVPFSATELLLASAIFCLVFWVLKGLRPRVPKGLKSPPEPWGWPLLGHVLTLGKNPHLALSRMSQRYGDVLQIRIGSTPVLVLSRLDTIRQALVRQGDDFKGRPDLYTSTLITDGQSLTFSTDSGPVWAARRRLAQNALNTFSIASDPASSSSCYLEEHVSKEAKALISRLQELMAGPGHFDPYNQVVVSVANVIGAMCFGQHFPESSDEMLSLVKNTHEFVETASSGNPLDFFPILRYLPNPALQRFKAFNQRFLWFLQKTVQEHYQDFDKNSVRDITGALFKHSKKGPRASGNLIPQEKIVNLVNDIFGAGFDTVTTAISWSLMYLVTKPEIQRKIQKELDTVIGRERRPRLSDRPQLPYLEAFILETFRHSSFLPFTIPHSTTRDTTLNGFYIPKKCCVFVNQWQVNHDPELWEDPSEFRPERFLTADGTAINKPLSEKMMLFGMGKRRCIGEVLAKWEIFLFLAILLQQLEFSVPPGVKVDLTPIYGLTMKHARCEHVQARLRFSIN
The nature of experiment [5]: NFAT Signaling Pathway (AID 444; active means well fitted curve in either direction with a large enough effect, not every such curve was filed as active;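 further: carbachol stimulus at about its EC50 of 1 µM final; on the % scale 0 is the no-effect control and ±100 the full control effect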). Conditions: Jurkat NFAT-bla M1, carbachol, beta-lactamase ratio, 5 h; at 7.69 µM (top of the series) unless noted. In a few lines: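 Jurkat cells with NFAT-driven β-lactamase reporter and co-expressed M1 receptor, stimulated with carbachol (final 1 uM, ~EC50), compound titration, 5 h at 37 °C. CCF4 loaded 1 h at RT; 460/530 nm ratio gave %activity and AC50.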

Experiment [6] can be described thus: Stat Signaling Pathway (AID 446; active means well fitted curve in either direction with a large enough effect, not every such curve was filed as active;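 further: ME-180 cervical cancer cells given 40 pM IL-6 alongside compound; SIE-controlled beta-lactamase reporter measured as 460/530 nm FRET emission ratio; on the % scale 0 is the no-effect control and ±100 the full control effect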). Conditions: ME-180 SIE beta-lactamase reporter, IL-6 stimulated, 5 h; at 7.69 µM (top of the series) unless noted. In a few lines: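 Compound effects on IL-6-induced STAT reporter activity were measured in ME-180 cells. After overnight culture, cells were co-treated with 40 pM IL-6 for 5 hrs before beta-lactamase substrate loading at room temperature.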

Experiment [7] addresses Glucocorticoid receptor (Homo sapiens) (UniProt P04150). Briefly: GR-GFP Redistribution (AID 450;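 active means compounds whose dose series gives a full or clear partial fitted curve of increased nuclear translocation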; further: potency means the concentration at half of the fitted maximal effect). Conditions: U2OS GR-GFP nuclear translocation, laser cytometry, 2 h.
Experiment [8] has the same target. Briefly: GR-EFC Redistribution (AID 451; calls by dose curve; further: potency means the concentration at half of the fitted maximal effect). The conditions noted are these: CHO-K1 GR-EFC translocation, beta-gal luminescence, 2 h. In a few lines: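 CHO-K1 cells expressing nuclear EA and GR-ED fragments of b-gal; compounds titrated up to 46 uM final, 2 h at 37 C. GR nuclear translocation read as complemented b-gal luminescence after 1 h RT detection.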
Experiment [9] deals with Mitogen-activated protein kinase 10 (Mus musculus) (UniProt Q61831). Briefly: JNK3 AlphaScreen Assay (AID 530; active means well fitted curve in either direction with a large enough effect, not every such curve was filed as active;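 further: kinase came from lysate of stimulated human HepG2 cells; signal reports phosphorylation of biotinylated GST-cJun 1-79 at Ser73 with 10 µM ATP; on the % scale 0 is the no-effect control and ±100 the full control effect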). In a few lines:
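Activity was read by AlphaScreen after JNK3-containing HepG2 lysate (cytokine pre-activated) phosphorylated biotinylated GST-cJun with 10 uM ATP at room temperature. Phospho-Ser73 cJun antibody with Protein-A acceptor beads provided detection.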
In general terms: In Alpha technology, singlet oxygen from a donor bead excites a nearby acceptor bead.

Experiment [10] concerns the target 3',5'-cyclic-AMP phosphodiesterase 4B (Homo sapiens) (UniProt Q07343). Description: qHTS Assay for Inhibitors of PDE-IV (AID 607; active means well fitted activation curve with a large enough effect in the main read-out, with a control signal flat, not every such curve was filed as active; further: % of control where 0% means no effect). In a few lines:
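ACTOne HEK293 cells carry a modified cAMP-gated CNG channel and express endogenous PDE4; plated 1000 cells/well, compounds up to 22.9 uM final. Membrane-potential dye fluorescence (ex 535/em 590) was read; parental cells received 10 uM forskolin + 100 uM RO 20-1724.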

Experiment [11] addresses Cytochrome P450 3A4 (Homo sapiens) (UniProt P08684). Briefly: qHTS Assay for Inhibitors and Substrates of Cytochrome P450 3A4 (AID 884). Further: potency means the concentration at half of the fitted maximal effect; nearly all actives have a fitted effect of over 50% in size. In short, it runs like this: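 Luminescent readout of luciferin produced by CYP3A4 (20 nM) dealkylation of Luciferin-PPXE, 25 uM (its KM). NADPH-driven reaction ran 60 min at RT after 10 min compound preincubation; data scaled to 57 uM ketoconazole as 100% inhibition.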

Experiment [12] shares this target. Briefly: qHTS Assay for Activators of Cytochrome P450 3A4 (AID 885). Further: nearly all actives have a fitted effect of over 65% in size. In short, it runs like this: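 CYP3A4 activity: Luciferin-PPXE O-dealkylation, 25uM substrate, 200mM KPO4, RT throughout. Read-out is luciferase luminescence; higher values reflect activation.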
Experiment [13] can be described thus: Confirmation and Secondary Assay for Modulators of Hemoglobin Beta Chain Splicing at IVS2 654 locus (AID 910).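 Further: HeLa cells stably carrying EGFP split by mutant beta-globin IVS2-654 intron; % of control where 0% means no effect.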 In short, it runs like this: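 HeLa cells stably expressing EGFP interrupted by β-globin IVS2-654 intron, seeded overnight in Opti-MEM/2% FCS, then treated 2 days at 37 °C. Restored splicing read as total peak GFP intensity per well by laser scanning cytometry (488 nm excitation, 500–520 nm emission); 500 nM antisense PNA as control.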

Experiment [14] is described as follows: Confirmation and Secondary Assay for Modulators of Hemoglobin Beta Chain Splicing at IVS2 705 locus (AID 930).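 Further: HeLa cells stably expressing the EGFP-705 splicing reporter; GFP fluorescence per well restored by corrected splicing of the IVS2-705 intron in EGFP; % of control where 0% means no effect.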 In a few lines:
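HeLa EGFP-705 reporter; 500 cells/well, o/n 37C 5% CO2; cpd 2 d; 488 ex/500-520 em laser scan; total peak GFP intensity/well. Ref: 500 nM […] antisense PNA.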

The target of experiment [15] is Ubiquitin carboxyl-terminal hydrolase 1 (Homo sapiens) (UniProt O94782). Description: Inhibitors of USP1/UAF1: Pilot qHTS (AID 504865).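 Further: rhodamine fluorescence freed from ubiquitin-rhodamine substrate followed over time; top concentration of the series differs between compounds; on the % scale 0 is the no-effect control and ±100 the full control effect; nearly all actives have a fitted effect of over 35% in size.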 In short, it runs like this:
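Deubiquitinase activity followed as kinetic rhodamine fluorescence release from 150 nM Ub-Rho. 1 nM USP1/UAF1 with compound, after 15 min room-temperature preincubation, in HEPES pH 7.8 buffer containing TCEP, EDTA, BSA and Tween-20.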

Experiment [16] in a line: Counterscreen qHTS for small molecule stabilizers of the endoplasmic reticulum resident proteome: GLuc-NoTag assay (AID 1508627). Further: potency means the concentration at half of the fitted maximal effect.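 On activity change, negative = inhibition: 0% = thapsigargin alone and -100% = DMSO vehicle control.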 In a few lines: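 Counterscreen line: SH-SY5Y-GLuc-NoTag. Seed, 5 h; compound, 19 h; thapsigargin 100 nM, 4 h; 37C/5% CO2. Readout: secreted GLuc luminescence, coelenterazine 0.07x final, no lysis.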
In general terms: A counterscreen serves to expose hits that act by an unwanted route or on another target.

Experiment [17] can be described thus: AP1 Signaling Pathway (AID 357; active means well fitted curve in either direction with a large enough effect, not every such curve was filed as active). The conditions noted are these: ME-180 AP-1-bla reporter, EGF-induced, beta-lactamase ratio, 5 h; at 7.69 µM (top of the series) unless noted. In a few lines:
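Titration-series screen for positive or negative modulators of EC50 EGF-induced signaling in ME-180 cells carrying an AP-1-driven beta-lactamase reporter. After 5 hours at 37 degrees Celsius, CCF4 460nm/530nm emission ratio gave %Activity; AC50 values derived.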

In experiment [18] the target is Cytochrome P450 2C19 (Homo sapiens) (UniProt P33261). Description: qHTS Assay for Inhibitors and Substrates of Cytochrome P450 2C19 (AID 899). Further: on the % scale 0 is the no-effect control and ±100 the full control effect; nearly all actives have a fitted effect of over 60% in size. In a few lines: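 5 nM human CYP2C19 with 10uM Luciferin-H EGE (at KM) in 50mM KPO4, compound preincubated 10 min at 37C, then NADPH regeneration for 60 min at 37C. Luciferin read by luminescence after detection reagent; normalized to 57uM ketoconazole as full inhibition.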
Sequence of Cytochrome P450 2C19 (Homo sapiens) (P33261 whole entry, looked up): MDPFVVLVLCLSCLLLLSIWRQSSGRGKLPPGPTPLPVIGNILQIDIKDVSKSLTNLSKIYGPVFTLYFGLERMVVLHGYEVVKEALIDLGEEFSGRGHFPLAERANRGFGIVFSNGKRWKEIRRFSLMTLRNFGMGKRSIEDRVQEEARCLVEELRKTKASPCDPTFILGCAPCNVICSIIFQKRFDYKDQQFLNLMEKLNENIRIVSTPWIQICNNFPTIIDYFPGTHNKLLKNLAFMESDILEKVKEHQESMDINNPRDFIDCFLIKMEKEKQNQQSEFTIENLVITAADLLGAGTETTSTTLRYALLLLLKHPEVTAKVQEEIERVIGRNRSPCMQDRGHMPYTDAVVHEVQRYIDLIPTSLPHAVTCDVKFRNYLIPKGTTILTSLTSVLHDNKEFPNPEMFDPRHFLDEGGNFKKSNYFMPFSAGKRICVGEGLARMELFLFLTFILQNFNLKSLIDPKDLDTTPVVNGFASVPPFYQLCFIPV

Experiment [19] is described as follows: qHTS Assay for Lipid Storage Modulators (AID 1519; calls by dose curve). The conditions noted are these: Drosophila S3 cells, BODIPY lipid droplet/cell ratio, laser cytometry, cells loaded with oleic acid; for activity change, negative = inhibition: at 57.5 µM (top of the series). In short, it runs like this: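 Cells seeded at 5,000 per well were treated with compounds over a concentration series and loaded with oleic acid (400 uM, as added). Lipid droplet fluorescence (488 nm excitation, 500-530 nm channel) was read by laser-scanning cytometry and normalized to 20 uM Triacsin C.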

The nature of experiment [20]: qHTS Assay for Identification of Small Molecule Agonists for Hypoxia Response Element Signaling Pathway (AID 914; active means well fitted activation curve with a large enough effect in the signal ratio, with a control signal flat, not every such curve was filed as active; the % refers to the signal ratio; further: potency means the concentration at half of the fitted maximal effect). Conditions: ME-180 (cervical carcinoma) HRE-bla reporter, beta-lactamase ratio, CoCl2, 17 h; activation: stronger effect = higher value. In a few lines: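 Read-out: CCF4 FRET ratio of 460nm to 530nm emission (excitation 405nm) after 2.5 hours at room temperature, taken from HRE-bla ME-180 cells that had been exposed to compound and EC50 CoCl2 for 17 hours.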

In experiment [21] the target is Dual specificity protein kinase CLK4 (Homo sapiens) (UniProt Q9HAZ1). Description: qHTS Assay for Inhibitors of CDC-like Kinase 4 (Kinase-Glo Assay) (AID 1770). Further: on the % scale 0 is the no-effect control and ±100 the full control effect; nearly all actives have a fitted effect of over 65% in size. In short, it runs like this:
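Luminescent ATP-depletion read-out (Kinase-Glo) after 4.5 h room-temperature reaction of Clk4 (25 nM final) with RS peptide (100 uM) and ATP (1 uM), pH 7.5 Tris buffer with MgCl2 and DTT.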

The target is the same in experiment [22]. Description: qHTS Assay for Inhibitors of CDC-like Kinase 4 (ADP-Glo Assay) (AID 1771). Further: on the % scale 0 is the no-effect control and ±100 the full control effect; nearly all actives have a fitted effect of over 70% in size. In a few lines: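 Compounds are pin-transferred onto substrate mix (100 uM RS peptide, 1 uM ATP), then 25 nM Clk4 is added. After 1 hr at room temperature, ADP-Glo reagent runs 45 min, detection reagent 30 min, then luminescence is read.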
Experiment [23] shares this target. Description: qHTS Assay for Inhibitors of CDC-like Kinase 4 (ADP-FP Assay) (AID 1795).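 Further: recombinant human CLK4 phosphorylating RS repeat peptide at 1 µM ATP; on the % scale 0 is the no-effect control and ±100 the full control effect; nearly all actives have a fitted effect of over 60% in size.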 In short, it runs like this:
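Kinase activity was measured as ADP production using Transcreener orange tracer (4 nM) and ADP antibody (1 ug/mL) fluorescence polarization, with ADP calculated from a calibration curve. The 1 h reaction contained 6.25 nM Clk4, 1 uM ATP and 100 uM RS peptide at pH 7.5 with Mg2+.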

[24] abbreviates: measured here: cell count channel max response.
Where [25] appears, read: measured here: lipid channel max response.

Results filed as inconclusive are left out. The source made the active and inactive calls. Unless noted, the call rests on the fitted dose curve; in most records, active means well fitted curve in the direction sought with a large enough effect; inconclusive means small, poorly fitted or top-dose-only effect, or another doubt; inactive means no such curve, though single readings can be large; an effect the other way counts as inactive or inconclusive.

Sequence of Ubiquitin carboxyl-terminal hydrolase 1 (Homo sapiens) (O94782 whole entry, looked up): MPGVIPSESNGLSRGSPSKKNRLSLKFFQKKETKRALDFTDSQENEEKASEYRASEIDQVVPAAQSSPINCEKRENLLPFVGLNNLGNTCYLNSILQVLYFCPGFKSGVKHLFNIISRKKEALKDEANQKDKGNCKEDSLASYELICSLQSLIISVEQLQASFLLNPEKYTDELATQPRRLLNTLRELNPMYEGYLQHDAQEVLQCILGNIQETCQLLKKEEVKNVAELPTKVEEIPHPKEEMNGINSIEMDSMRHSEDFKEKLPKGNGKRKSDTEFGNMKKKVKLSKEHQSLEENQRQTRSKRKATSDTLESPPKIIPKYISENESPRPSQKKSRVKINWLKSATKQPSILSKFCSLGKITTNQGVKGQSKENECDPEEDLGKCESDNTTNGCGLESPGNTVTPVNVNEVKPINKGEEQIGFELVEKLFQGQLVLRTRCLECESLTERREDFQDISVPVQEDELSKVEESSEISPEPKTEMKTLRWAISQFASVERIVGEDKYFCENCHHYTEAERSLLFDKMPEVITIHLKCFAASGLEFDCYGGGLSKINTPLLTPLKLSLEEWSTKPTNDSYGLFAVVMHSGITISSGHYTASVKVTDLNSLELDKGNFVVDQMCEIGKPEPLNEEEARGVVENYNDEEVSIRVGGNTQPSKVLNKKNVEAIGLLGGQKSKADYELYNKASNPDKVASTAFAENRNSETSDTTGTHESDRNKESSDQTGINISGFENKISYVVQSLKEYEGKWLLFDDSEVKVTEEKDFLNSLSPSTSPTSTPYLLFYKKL
Sequence of Glucocorticoid receptor (Homo sapiens) (P04150 whole entry, looked up, the tested form may be a part): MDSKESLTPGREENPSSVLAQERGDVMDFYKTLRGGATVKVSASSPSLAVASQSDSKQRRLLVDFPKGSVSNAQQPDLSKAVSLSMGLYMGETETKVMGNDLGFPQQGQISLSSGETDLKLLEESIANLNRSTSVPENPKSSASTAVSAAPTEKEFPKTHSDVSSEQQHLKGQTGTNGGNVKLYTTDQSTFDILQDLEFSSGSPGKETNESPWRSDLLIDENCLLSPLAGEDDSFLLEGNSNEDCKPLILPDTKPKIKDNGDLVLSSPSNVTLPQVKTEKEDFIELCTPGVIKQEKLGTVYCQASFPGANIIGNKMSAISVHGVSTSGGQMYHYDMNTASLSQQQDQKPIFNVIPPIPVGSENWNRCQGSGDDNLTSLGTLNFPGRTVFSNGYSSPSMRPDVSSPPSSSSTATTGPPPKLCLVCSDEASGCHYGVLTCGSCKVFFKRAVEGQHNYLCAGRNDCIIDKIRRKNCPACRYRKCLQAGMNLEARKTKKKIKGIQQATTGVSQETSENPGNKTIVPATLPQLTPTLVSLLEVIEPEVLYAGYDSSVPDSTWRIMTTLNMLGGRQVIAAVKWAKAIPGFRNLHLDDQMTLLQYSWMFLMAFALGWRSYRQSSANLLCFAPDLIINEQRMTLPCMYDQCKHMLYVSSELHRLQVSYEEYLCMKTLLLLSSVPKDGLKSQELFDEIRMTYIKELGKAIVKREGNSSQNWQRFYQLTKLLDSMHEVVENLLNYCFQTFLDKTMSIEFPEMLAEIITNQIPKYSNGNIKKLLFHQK
Sequence of Dual specificity protein kinase CLK4 (Homo sapiens) (Q9HAZ1 whole entry, looked up): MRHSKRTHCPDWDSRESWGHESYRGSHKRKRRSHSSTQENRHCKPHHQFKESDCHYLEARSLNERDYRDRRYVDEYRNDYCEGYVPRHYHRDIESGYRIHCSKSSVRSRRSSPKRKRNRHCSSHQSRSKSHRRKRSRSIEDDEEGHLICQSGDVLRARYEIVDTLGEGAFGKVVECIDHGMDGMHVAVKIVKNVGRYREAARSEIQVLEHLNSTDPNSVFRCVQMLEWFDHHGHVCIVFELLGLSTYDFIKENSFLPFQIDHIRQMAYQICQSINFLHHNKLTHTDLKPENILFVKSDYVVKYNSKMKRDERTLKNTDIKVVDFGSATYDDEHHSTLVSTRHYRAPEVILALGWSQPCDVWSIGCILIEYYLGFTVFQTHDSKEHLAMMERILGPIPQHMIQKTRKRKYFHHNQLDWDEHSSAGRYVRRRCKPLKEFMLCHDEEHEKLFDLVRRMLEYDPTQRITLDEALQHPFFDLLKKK
Sequence of Cytochrome P450 3A4 (Homo sapiens) (P08684 whole entry, looked up): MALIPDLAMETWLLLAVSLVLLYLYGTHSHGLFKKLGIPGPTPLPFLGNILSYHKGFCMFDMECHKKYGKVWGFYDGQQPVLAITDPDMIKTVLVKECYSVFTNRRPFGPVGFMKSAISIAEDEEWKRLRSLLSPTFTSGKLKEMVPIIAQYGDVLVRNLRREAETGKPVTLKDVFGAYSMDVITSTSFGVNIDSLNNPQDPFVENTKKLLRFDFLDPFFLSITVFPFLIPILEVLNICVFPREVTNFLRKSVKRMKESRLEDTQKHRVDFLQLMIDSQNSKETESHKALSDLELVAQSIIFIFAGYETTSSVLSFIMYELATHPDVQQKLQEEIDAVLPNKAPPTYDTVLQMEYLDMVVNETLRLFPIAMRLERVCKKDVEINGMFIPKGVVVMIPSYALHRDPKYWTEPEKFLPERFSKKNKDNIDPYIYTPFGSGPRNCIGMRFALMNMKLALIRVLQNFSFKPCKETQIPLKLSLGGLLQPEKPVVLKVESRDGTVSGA
Sequence of 3',5'-cyclic-AMP phosphodiesterase 4B (Homo sapiens) (Q07343 whole entry, looked up): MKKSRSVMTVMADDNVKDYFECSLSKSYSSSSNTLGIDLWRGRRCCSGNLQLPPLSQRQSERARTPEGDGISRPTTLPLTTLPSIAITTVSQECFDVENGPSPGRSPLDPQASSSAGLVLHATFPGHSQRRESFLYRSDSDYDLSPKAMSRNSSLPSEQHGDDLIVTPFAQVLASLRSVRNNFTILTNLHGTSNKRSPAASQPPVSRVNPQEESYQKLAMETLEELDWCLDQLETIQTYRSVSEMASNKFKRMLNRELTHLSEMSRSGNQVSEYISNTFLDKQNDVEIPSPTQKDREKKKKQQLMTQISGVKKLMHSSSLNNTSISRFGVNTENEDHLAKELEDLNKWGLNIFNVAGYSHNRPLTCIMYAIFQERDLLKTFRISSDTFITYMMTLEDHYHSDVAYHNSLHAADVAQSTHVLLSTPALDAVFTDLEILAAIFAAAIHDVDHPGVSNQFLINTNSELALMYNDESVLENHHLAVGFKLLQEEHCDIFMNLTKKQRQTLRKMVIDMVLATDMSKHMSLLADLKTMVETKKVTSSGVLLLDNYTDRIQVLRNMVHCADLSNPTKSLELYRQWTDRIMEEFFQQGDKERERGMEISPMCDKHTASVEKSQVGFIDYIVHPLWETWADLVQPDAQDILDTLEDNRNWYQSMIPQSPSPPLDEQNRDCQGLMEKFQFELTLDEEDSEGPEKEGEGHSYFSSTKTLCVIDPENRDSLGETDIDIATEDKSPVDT

`O=C(CCCN1C(=O)c2cccc3cccc(c23)C1=O)N1CCN(Cc2ccc3c(c2)OCO3)CC1`: the Potency in [1] was 27.3 µM (active). Further, the max response in experiment [2] is -13.9% (inactive).

Consider `COc1ccccc1-c1ccc2ncnc(N3CCN(C)CC3)c2c1`, for which the Potency is > 11.4 µM (inactive) in experiment [3]; 3.16 µM (active) in experiment [4]; > 46 µM (inactive) in [7]; > 46 µM (inactive) in experiment [8]; 3.16 µM (active) in [11]; 44.7 µM (active) in experiment [16]. Besides, the activity change, negative = inhibition in experiment [5] was 4.65% (inactive). Further, the activity, negative = inhibition in experiment [6] is 2.98% (inactive). The result in experiment [9], in experiment [13] and in experiment [14] was inactive. Besides, the Potency result in experiment [10], in experiment [12] and in experiment [15] was “inactive” throughout.

Take `Cc1nc2cnc(N3CCNCC3)nc2n(Cc2ccc(F)cc2)c1=O`: the Potency in experiment [3] was > 11.4 µM (inactive); in [4], 12.6 µM (active); in experiment [7], > 9.22 µM (inactive); in experiment [8], > 46 µM (inactive); in [1], 20 µM (active). Further, the activity change, negative = inhibition was 7.46% (inactive) in experiment [17], -14.9% (inactive) in experiment [5] and 2.97% (inactive) in [19]. Moreover, in experiment [6], the activity, negative = inhibition is 7.66% (inactive). In addition, the outcome in experiment [9] was inactive. Also, the Potency entry in [12] and in experiment [18] was “inactive” throughout. For the same compound, the results for the max response in experiment [19] (setting [24]), in experiment [19] (setting [25]) and in [2] were 14.9%, 19.5% and 11.4% (inactive), respectively.

As to `COc1ccccc1-c1cncnc1NCCN1CCOCC1`, the Potency in [3] is > 11.4 µM (inactive); in experiment [7], > 46 µM (inactive); in [8], > 46 µM (inactive); in [20], 2.51 µM (active). Further, the activity, negative = inhibition in experiment [6] was 1.09% (inactive). Besides, the compound was classed as inactive in [9], in experiment [13] and in experiment [14]. Besides, the activity change, negative = inhibition in experiment [19] was 0.65% (inactive). Further, the max response stood at 4.25% in experiment [19] (setting [24]) and 4.66% in experiment [19] (setting [25]). The Potency result in experiment [15] and in experiment [16] was “inactive” each time.

As to `Cc1nc2cnc(N3CCN(C)CC3)nc2n(-c2ccccc2)c1=O`, the activity change, negative = inhibition in experiment [17] is -10.2% (inactive); in experiment [5], -6.35% (inactive); in experiment [19], 2.71% (inactive). Further, the Potency in [4] was 3.98 µM (active); in [7] it was > 9.22 µM (inactive); in experiment [8] it was > 46 µM (inactive). The activity, negative = inhibition in experiment [6] is -7.64% (inactive). Besides, the outcome in [9] was inactive. The Potency entry in experiment [10], in experiment [21], in experiment [22], in experiment [23], in experiment [15] and in experiment [16] was “inactive” in each case. Also, the max response in experiment [19] (setting [24]) came out at 7.22%; in [19] (setting [25]) it was 7.19%.

Regarding `Cc1cccc(CNc2ncnc3ccc(-c4ccccc4CN(C)C)cc23)c1`, the Potency was > 11.4 µM (inactive) in experiment [3], > 46 µM (inactive) in experiment [7], > 46 µM (inactive) in experiment [8] and 0.447 µM (active) in experiment [16]. For the same compound, the activity, negative = inhibition in experiment [6] was -2.09% (inactive). The call in experiment [9], in [13] and in experiment [14] was inactive. Besides, the activity change, negative = inhibition in experiment [19] was 3.56% (inactive). The max response in experiment [19] (setting [24]) was -10.3%; in experiment [19] (setting [25]), -6.74%.

These data come from PubChem BioAssay (NCATS).
